Results on 42 compounds are retold here after PubChem BioAssay AID651658 (Broad Institute, 2012).

In all, about 340,000 compounds went through this assay and about 5,100 (1.5%) were called active.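 Rule for the calls: active = mean Tm shift, scaled 0 neutral to 100 positive control, at about 1.3% or above, every replicate too (limit read from the data); inconclusive = no clear call, values can overlap the other calls; inactive = the rest.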 Many of the other results were omitted from the sample, so actives are more common in it than they were.

Sequence of Fibroblast growth factor 22 (Homo sapiens) (Q9HCT0 whole entry, looked up): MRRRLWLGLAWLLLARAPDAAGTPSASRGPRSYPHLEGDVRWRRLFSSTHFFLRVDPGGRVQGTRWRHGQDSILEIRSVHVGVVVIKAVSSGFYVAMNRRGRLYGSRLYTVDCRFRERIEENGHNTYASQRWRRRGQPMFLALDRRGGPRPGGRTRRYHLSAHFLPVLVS

The assay has as its target Fibroblast growth factor 22 (Homo sapiens) (UniProt Q9HCT0). In words: binders of human FGF22 protein, primary screen, FGF22 synaptogenesis inhibitor project, biophysical, thermal shift, single point (AID 651658). The conditions noted are these: recombinant FGF22 thermal shift, SYPRO orange fluorescence; at 9.99 µM; hits give high values; percent of sucrose octasulfate shift, DMSO zero.
In the case of `O=C(Nc1ccccc1)c1ccccc1Br`, the activity (Tm shift, normalised) is -0.119% (inactive).

For the compound `CCc1cccc(NC(=O)O[C@H]2[C@H](OC(=O)Nc3ccccc3-c3ccccc3)[C@H](OC(=O)Nc3ccccc3-c3ccccc3)[C@@H](OC)O[C@@H]2CO)c1`, the activity (Tm shift, normalised) is -0.082% (inactive).

For `Cn1c(=O)n(C)c2cc(NS(=O)(=O)c3ccc(F)cc3)ccc21`, the activity (Tm shift, normalised) is 43.1% (active).

On to `C[C@@H]1CN([C@H](C)CO)C(=O)c2cc(NS(=O)(=O)c3ccccc3)ccc2O[C@@H](C)CCCCO[C@H]1CN(C)S(=O)(=O)c1ccc(Cl)cc1`, for which the activity (Tm shift, normalised) is -0.893% (inactive).

For the compound `CCCNC(=O)N1CC(=O)N2[C@H](CO)[C@H](c3ccc(C#Cc4cccc(OC)c4)cc3)[C@H]2C1`, the activity (Tm shift, normalised) was 0.3% (inactive).

Take `CC(C)NC(=O)N[C@H]1CC[C@H](CC(=O)N2CCCCC2)O[C@@H]1CO`: the activity (Tm shift, normalised) was 0.022% (inactive).

With `O=C(O)CSCC(=O)Nc1ccc(C(F)(F)F)cc1`, the activity (Tm shift, normalised) was 43% (active).

Consider `COC(=O)[C@@H]1[C@@H](CO)[C@@H]2Cn3c(ccc(-c4ccc(OC)cc4)c3=O)[C@@H]2N1S(C)(=O)=O`, for which the activity (Tm shift, normalised) was -0.206% (inactive).

In the case of `CC[C@@]1(C(=O)OC)N[C@H](CN(C)C(C)=O)[C@@H]2C(=O)N(C)C(=O)[C@@H]21`, the activity (Tm shift, normalised) is 43.4% (active).

For the compound `COc1ccc(C(C(=O)NC(C)(C)C)N(Cc2ccc(F)cc2)C(=O)CCC(=O)Nc2cc(C)on2)cc1` (configuration not stated), the activity (Tm shift, normalised) was -0.347% (inactive).

On to `CO[C@@H]1CN(C)C(=O)c2ccc(NC(=O)NC(C)C)cc2OC[C@H](C)N(Cc2ccc(-c3ccccn3)cc2)C[C@H]1C`, for which the activity (Tm shift, normalised) was 0.425% (inactive).

For `CCCC(=O)Nc1ccc2c(c1)OC[C@H](C)N(CCC(F)(F)F)C[C@@H](C)[C@H](OC)CN(C)C2=O`, the activity (Tm shift, normalised) is -0.05% (inactive).

Take `C[C@@H]1CCCCO[C@@H](CN(C)Cc2ccccc2)[C@H](C)CN([C@H](C)CO)C(=O)c2cc(NC(=O)Nc3cccc4ccccc34)ccc2O1`: the activity (Tm shift, normalised) was -0.579% (inactive).

As for `CO[C@H]1CN(C)C(=O)c2cc(NC(=O)Nc3ccc4c(c3)OCO4)ccc2OC[C@@H](C)NC[C@@H]1C`, the activity (Tm shift, normalised) is -0.132% (inactive).

Regarding `CCOc1cc(NC(=O)Nc2ccccc2)c(OCC)cc1NC(=O)CC`, the activity (Tm shift, normalised) was -0.075% (inactive).

`COc1ccc(NC(=O)N[C@H]2C=C[C@H](CC(=O)NCc3ccccn3)O[C@H]2CO)cc1`: the activity (Tm shift, normalised) is 0.256% (inactive).

In the case of `CN(C)C(=O)C[C@H]1CC[C@H](NC(=O)NC2CCCC2)[C@@H](CO)O1`, the activity (Tm shift, normalised) is -0.127% (inactive).

With `CC1(C)OC(=O)C(=CNC(CO)C(=O)O)C(=O)O1` (configuration not stated), the activity (Tm shift, normalised) was 43.2% (active).

With `COc1cc(C=O)c(Br)cc1OCC(=O)NCc1ccccc1`, the activity (Tm shift, normalised) was -0.006% (inactive).

On to `COc1ccc2c3c(n(C)c2c1)[C@H](CO)N(CC1CC1)CC31CCN(C(=O)c2ccccc2)CC1`, for which the activity (Tm shift, normalised) was -0.078% (inactive).

On to `O=C(c1ccc(F)cc1)n1cc(C(=S)N2CCOCC2)c2ccccc21`, for which the activity (Tm shift, normalised) was 43.1% (active).

With `CN(Cc1ccccc1)S(=O)(=O)c1nnc(NC(=O)c2ccccc2F)s1`, the activity (Tm shift, normalised) was -0.151% (inactive).

With `Cc1nnc(SC(C(=O)c2ccccc2)c2ccccc2)[nH]c1=O` (configuration not stated), the activity (Tm shift, normalised) is 0.339% (inactive).

For the compound `O=C(C[C@@H]1C[C@@H]2c3cc(NC(=O)c4ccc5c(c4)OCO5)ccc3O[C@@H]2[C@H](CO)O1)NCCc1ccccc1`, the activity (Tm shift, normalised) is 0.032% (inactive).

`CCC(=O)Nc1ccc2c(c1)C(=O)N(C)C[C@H](OC)[C@H](C)CN(C(=O)c1ccccn1)[C@@H](C)CO2`: the activity (Tm shift, normalised) is 0.116% (inactive).

In the case of `CCc1noc(C)c1C(=O)OCC(=O)c1ccc(NC(=O)CC(C)C)cc1`, the activity (Tm shift, normalised) is -0.332% (inactive).

For `O=C(N[C@H]1C=C[C@@H](CC(=O)N2CCCCC2)O[C@@H]1CO)c1ccc2c(c1)OCO2`, the activity (Tm shift, normalised) was -0.043% (inactive).

With `O=C(C[C@H]1CC[C@H](NC(=O)C2CCC2)[C@@H](CO)O1)NCCCN1CCOCC1`, the activity (Tm shift, normalised) was 0.216% (inactive).

For the compound `Cc1ccc(CN2CCN(Cc3ccccc3-c3ccco3)CC2CCO)o1` (configuration not stated), the activity (Tm shift, normalised) was 43.4% (active).

Take `C/C=C/c1ccc([C@@H]2[C@@H](CO)N(C(=O)c3ccccc3)C23CN(C(C)=O)C3)cc1`: the activity (Tm shift, normalised) is -0.191% (inactive).

On to `Cc1noc(C)c1S(=O)(=O)N(C)C[C@@H]1Oc2ccc(NC(=O)Cn3cnnn3)cc2CC(=O)N([C@@H](C)CO)C[C@@H]1C`, for which the activity (Tm shift, normalised) is -0.13% (inactive).

`C[C@H]1CN([C@@H](C)CO)C(=O)c2cc(NC(=O)Cc3cn(C)c4ccccc34)ccc2O[C@@H]1CN(C)Cc1ccc(Cl)c(Cl)c1`: the activity (Tm shift, normalised) is 0.161% (inactive).

Take `COc1cccc(-c2ccc(CC[C@H]3O[C@H]4CC[C@@H](CO)O[C@H]4C[C@@H]3NS(C)(=O)=O)cc2)c1`: the activity (Tm shift, normalised) was -0.835% (inactive).

For `COc1ccc(-n2nc(C(=O)Nc3cc(OC)c(OC)c(OC)c3)c3ccccc3c2=O)c(OC)c1`, the activity (Tm shift, normalised) is 0.293% (inactive).

`COc1cc(C(=O)NCC2(c3ccccc3)CCCC2)ccc1OC(C)C`: the activity (Tm shift, normalised) was -0.207% (inactive).

As to `COc1ccc(S(=O)(=O)N(C)C[C@@H]2OCCCC[C@@H](C)Oc3ccc(NC(=O)c4ccccc4)cc3C(=O)N([C@@H](C)CO)C[C@H]2C)cc1`, the activity (Tm shift, normalised) is 0.83% (inactive).

Regarding `CC=Cc1ccc2n(c1=O)C[C@@H]1[C@@H](CO)[C@H](C(=O)NCCC)[C@H]2N1C(=O)C1CC1` (mixture of isomers), the activity (Tm shift, normalised) was -0.404% (inactive).

For the compound `O=C(NCC[C@@H]1CC[C@@H](NC(=O)c2ccccc2F)[C@H](CO)O1)c1ccc2c(c1)OCO2`, the activity (Tm shift, normalised) is -0.277% (inactive).

`CCN(CC)C(=O)N(CC)Cc1ccccc1`: the activity (Tm shift, normalised) was 43.4% (active).

Turning to `CCC1(C)COC(c2ccc(OC)c(OC)c2)OC1` (configuration not stated), the activity (Tm shift, normalised) was -0.154% (inactive).

For `CO[C@@H]1CN(C)C(=O)c2cc(NC(C)=O)ccc2OC[C@H](C)N(C(=O)CC2CC2)C[C@@H]1C`, the activity (Tm shift, normalised) is 0.119% (inactive).

As to `Cc1ccc(S(=O)(=O)NCCC(=O)NCc2ccc(Cl)cc2)cc1C`, the activity (Tm shift, normalised) was -0.011% (inactive).
